In PubChem BioAssay AID1508600 (Functional Genomics Laboratory (NCATS/FGL), 2020):
The campaign covered roughly 53,000 sequences. About 3,700 (7%) were called active.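 The calls were made as follows: active = gene knockdowns whose robust z-score for IL-1 alpha signal is at least 2 or at most -2, so actives lie on both sides; inactive = the rest.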 Many of the other results were omitted from the sample, so actives are more common in it than they were.

assay: Components of the Cytosolic LPS Sensing Pathway: Gene Identification via Genome-wide siRNA Screen; settings: RAW264.7 macrophages, IL-1a HTRF, actives lie on both sides, screened at 100 nM (by protocol), cells primed 5 h with Pam3CSK4 first;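 also: robust z of the log signal after scaling to non-targeting control siRNA wells of the plate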
How it was run: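 Read-out: IL-1a HTRF on supernatant, divided by plate negative-control median ×100, log-transformed and converted to robust z-score. Cells were RAW264.7 given 100 nM siRNA, Pam3CSK4-primed 5 hours, then LipidA-transfected 24 hour.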

Q: For GGUGUCAGCUUACCAUUCATT against Triap1, which z-score is on record?
A: -0.329 (inactive)

Q: Which z-score does the source give for GGAGUUCAUUCUGGAUAUCTT against Matn2 here?
A: 1.24 (inactive)

Q: With GCGAAUCAGCACUUAUGGATT against Cd2ap as the sequence, how does the z-score read?
A: 2.65 (active)

Q: For GGGUUCAAAUAGUUUACCUTT against Tmem33, which z-score is on record?
A: 0.156 (inactive)

Q: For GGUUAUUUCCCUGUUUUCATT against Olfr532, which z-score is on record?
A: 1.5 (inactive)

Q: For GGUCUCAGUUGGAAUUAUUTT against Pds5a, which z-score is on record?
A: -0.806 (inactive)

Q: Which z-score does the source give for GGUCAAGGAGUUCAUUCUGTT against Matn2 here?
A: -1.33 (inactive)

Q: Which z-score does the source give for CGGAAGAACUACAAGUCGATT against Sipa1l3 here?
A: 2.09 (active)

Q: With GCAGAGGGACAGUCUACAUTT against Rorc as the sequence, how does the z-score read?
A: -0.534 (inactive)

Q: Which z-score does the source give for CCUGCUUAGGACCAUCGACTT against Lrrn2 here?
A: -0.0914 (inactive)

Q: With GGGCCAUACCAUUUGGGUGTT against Wdr38 as the sequence, how does the z-score read?
A: 0.142 (inactive)

Q: For GGCCAGGUAUAAAUAUAUATT against Dusp8, which z-score is on record?
A: 4.51 (active)

Q: For GGCUUUCUUCAGUUUUGUCTT against Slc33a1, which z-score is on record?
A: -1.37 (inactive)

Q: With CCGCAUGUUUGGAAAGGAUTT against Cabp4 as the sequence, how does the z-score read?
A: -0.484 (inactive)

Q: Which z-score does the source give for GGUCAUCAGUGAUCAGUCATT against Mre11a here?
A: -1.33 (inactive)

Q: For GAAUUACACACAGGCCUGATT against Olfr1048, which z-score is on record?
A: 0.306 (inactive)

Q: For GGAAGUCAUUUUUUCCAAGTT against Msantd4, which z-score is on record?
A: 1.12 (inactive)

Q: For CGGGCAGCUAGAUUUCCAATT against S100a11, which z-score is on record?
A: 2.86 (active)

Q: Which z-score does the source give for CGUUUCAGAGUGUUUGUGGTT against Lgalsl here?
A: -0.173 (inactive)

Q: Which z-score does the source give for GGCCAAAAAAACAUACAAGTT against Zbtb21 here?
A: 4.91 (active)

Q: With GGCUUUUUCUACAUGCGCCTT against Olfr1104 as the sequence, how does the z-score read?
A: -0.236 (inactive)

Q: With CCUCAACUGGUUCCCUAACTT against Spatc1 as the sequence, how does the z-score read?
A: -1.73 (inactive)

Q: Which z-score does the source give for GGAGCCGUACAUCUUACACTT against Abhd1 here?
A: 0.33 (inactive)

Q: With GCGGUUCCAAGAUUGUUGUTT against Armc8 as the sequence, how does the z-score read?
A: 0.109 (inactive)

Q: Which z-score does the source give for CCAAAGUUCCCUUAGCCAUTT against Cntrob here?
A: 0.12 (inactive)

Q: Which z-score does the source give for GGAAAAAACGCACCAGCAUTT against Pou2f1 here?
A: 0.0271 (inactive)

Q: With CCCACAGCUCUGACAUUUUTT against Fbxo6 as the sequence, how does the z-score read?
A: -0.315 (inactive)

Q: For GGUCAUGGAUCAGAAAGAATT against Hnrnpd, which z-score is on record?
A: 0.297 (inactive)

Q: For GGAAGAAUCGCUGCUACCGTT against Mrpl20, which z-score is on record?
A: 1.06 (inactive)

Q: Which z-score does the source give for GGAUCUGAAAAAAUUAAGCTT against Stat2 here?
A: 0.65 (inactive)

Q: With GCCAGAUCCCUGGAAUGUATT against Ece2 as the sequence, how does the z-score read?
A: -0.632 (inactive)

Q: Which z-score does the source give for CCUUAGGUCUAAGUAAUCUTT against Dnase1l1 here?
A: 2.3 (active)

Q: For GGUAAGUUAAAUGAUGACATT against Ccdc148, which z-score is on record?
A: -0.896 (inactive)

Q: For GGCAAAAUCCCAUACGAAATT against Itk, which z-score is on record?
A: 0.0298 (inactive)

Q: Which z-score does the source give for GGAAGAAGGUACAUUUCAGTT against Ankrd42 here?
A: 0.362 (inactive)

Q: For GGAGACAACUGUCAAGCUGTT against Igdcc4, which z-score is on record?
A: -0.0921 (inactive)

Q: For GGAAAUCAAAGAGAAAGUUTT against Rassf3, which z-score is on record?
A: -0.748 (inactive)

Q: With GGAUGGAGAAGUUUACUACTT against Yap1 as the sequence, how does the z-score read?
A: 0.714 (inactive)

Q: With GCUGACUUCACAUUUGGCUTT against Mms19 as the sequence, how does the z-score read?
A: -0.24 (inactive)

Q: For GCAUGAAGAGGCAAAGGCUTT against Igfbp1, which z-score is on record?
A: -0.555 (inactive)

Q: For GGUAAGAGGAUGGACACAATT against Chst1, which z-score is on record?
A: 1.08 (inactive)

Q: With CCCUAAGAGAGCCUAAAACTT against Serpina3c as the sequence, how does the z-score read?
A: -1.12 (inactive)

Q: For “GGUGAGCAUGGACUAUGAUTT against Syt12”, which z-score is on record?
A: -1.09 (inactive)

Q: Which z-score does the source give for CCGGUCAAAAUUGAAAAGGTT against Bves here?
A: 0.666 (inactive)

Q: With GGCACAAGUCCAUGUUGUUTT against Emg1 as the sequence, how does the z-score read?
A: -0.161 (inactive)

Q: Which z-score does the source give for GGGACAACGCACUCCAACATT against 1810024B03Rik here?
A: 0.904 (inactive)

Q: For CCCAGGUCCUACCUUCUUUTT against Ppcdc, which z-score is on record?
A: -2.1 (active)

Q: With GGAAUGCUACAACUCAAAATT against Ptk2 as the sequence, how does the z-score read?
A: -0.861 (inactive)

Q: Which z-score does the source give for GGGCUAAGGACAGAAUUACTT against Tusc2 here?
A: -0.0196 (inactive)

Q: Which z-score does the source give for GGAUCAGCAACAGUCUCCATT against 1700029M20Rik here?
A: -2.01 (active)

Q: With GGAGCAUCUCCUCAUGGAUTT against Actl11 as the sequence, how does the z-score read?
A: 2.08 (active)

Q: With GGAUUCAGGGAACAGCAAUTT against Ntrk3 as the sequence, how does the z-score read?
A: -3.08 (active)

Q: Which z-score does the source give for GCCAUCGUCUACCUAUGACTT against Olfr358 here?
A: -1.85 (inactive)

Q: With CCUCACCCUUUCCAAAAAATT against Polr2f as the sequence, how does the z-score read?
A: -1.03 (inactive)

Q: With CGAAGGAGUCAAAACUGGGTT against Klk1b8 as the sequence, how does the z-score read?
A: -1.79 (inactive)

Q: For GUGGCGAUAUCCAGAGAUGTT against Vmn1r18, which z-score is on record?
A: 0.261 (inactive)

Q: Which z-score does the source give for GGAACCAUCUUCAACCAACTT against Eme1 here?
A: -1.44 (inactive)

Q: With GGAGUUCUUCACGCGUAACTT against G6pd2 as the sequence, how does the z-score read?
A: 0.599 (inactive)

Q: Which z-score does the source give for GCUCAGAGACAAGCAACUGTT against Kcnk7 here?
A: 0.247 (inactive)

Q: With GCUAACAGUAUCCUUAUUUTT against Vmn1r53 as the sequence, how does the z-score read?
A: -0.436 (inactive)

Q: For CCUACCAUACCAUGAGCAGTT against Pou4f3, which z-score is on record?
A: 1.52 (inactive)

Q: For CCUUCCAUGGUGAGGAUAATT against Stim1, which z-score is on record?
A: -2 (active)

Q: Which z-score does the source give for GGAGCUGCUGUUAAUUCCATT against Col5a3 here?
A: 1.3 (inactive)

Q: For GCUGAAAAUAUACCAUUCATT against Colec10, which z-score is on record?
A: -0.798 (inactive)

Q: With GGAAUGUCGAAGAAAAUGCTT against Adam15 as the sequence, how does the z-score read?
A: -0.197 (inactive)

Q: Which z-score does the source give for GCCAGAACCGCAUAUUCUUTT against Cks2 here?
A: -0.481 (inactive)

Q: With “GUAAGGUCACCGGGUUGCATT against Lor” as the sequence, how does the z-score read?
A: 0.547 (inactive)

Q: For GCCUGAUUGACUUAGAGUCTT against Eps8, which z-score is on record?
A: 0.821 (inactive)

Q: For GGAAGAACAGGAAGAAGUGTT against Pank1, which z-score is on record?
A: 1.02 (inactive)

Q: For GGCUGAAUCACCAGAACAUTT against Ikbke, which z-score is on record?
A: -0.644 (inactive)

Q: For GGUAAUUAAAACCAUGGAGTT against Rex1bd, which z-score is on record?
A: -0.0412 (inactive)

Q: With GGAGGAAGUUGAAAAUGAATT against Myom2 as the sequence, how does the z-score read?
A: 0.157 (inactive)

Q: Which z-score does the source give for GAUGGACAGAAAUCAGGAGTT against Arap1 here?
A: 0.208 (inactive)

Q: For GGAGAAUAAUAAGCUGGAATT against Hap1, which z-score is on record?
A: 0.12 (inactive)

Q: With GCAUGCAAAUCUCCUCUAATT against Sema3b as the sequence, how does the z-score read?
A: -0.116 (inactive)

Q: Which z-score does the source give for GGAUCACUUUGACCACAACTT against Rab31 here?
A: 1.43 (inactive)

Q: For GGACCUAGUGCGUUCCAAATT against H1f7, which z-score is on record?
A: 2.92 (active)

Q: Which z-score does the source give for GGAGAACUGUAAAUAAACUTT against Duoxa2 here?
A: -2.1 (active)

Q: Which z-score does the source give for GGUCUUUGAAUGGAACAAUTT against Aldh7a1 here?
A: -1.04 (inactive)

Q: Which z-score does the source give for CCUGCACAACUGGAAACCUTT against Nectin2 here?
A: -2.16 (active)

Q: For CCCUUGUCCAGUGUGAGUUTT against Tmem184b, which z-score is on record?
A: 1.07 (inactive)

Q: For GCCCGGUAAAGGUAUCCAUTT against Trp53bp1, which z-score is on record?
A: 0.384 (inactive)

Q: Which z-score does the source give for GGAGAAGAGAUCCCUGAACTT against Neurod2 here?
A: -0.491 (inactive)

Q: Which z-score does the source give for GCGGUGAUGAGAGAAACCATT against Zfp617 here?
A: 0.872 (inactive)

Q: For GCAACCUCAUACCAAAGAGTT against Zfyve26, which z-score is on record?
A: 0.211 (inactive)

Q: Which z-score does the source give for GGUGACUACUACAGGAAACTT against Hps1 here?
A: 2.3 (active)

Q: With GGCAUCACUGAUGAAUGAATT against Pacsin2 as the sequence, how does the z-score read?
A: -0.585 (inactive)

Q: For CCGGGAAACCAACAAAUCATT against Rbmxl1, which z-score is on record?
A: 2.19 (active)

Q: Which z-score does the source give for GGUAAAAACCCAGAGAUGATT against Rem2 here?
A: 0.616 (inactive)

Q: Which z-score does the source give for CGACCAGAGUUAUCUGAAUTT against Ctf2 here?
A: 2.2 (active)

Q: Which z-score does the source give for GGGCUGACUUCCUAUGACCTT against Adra2c here?
A: 2.14 (active)

Q: For CCAGUCCUUGAAAAGAGCUTT against Olfr128, which z-score is on record?
A: -2.35 (active)

Q: For CGUAAGAUCAACGAGAGAUTT against Ncaph2, which z-score is on record?
A: -0.756 (inactive)

Q: For GGGAACAGUAUCUGAUUCATT against Polg, which z-score is on record?
A: 2.35 (active)

Q: With GGAAUAUGUUUAGCAUCUGTT against Mfsd5 as the sequence, how does the z-score read?
A: -0.437 (inactive)

Q: Which z-score does the source give for GGAUGGUGAAAAUCUUGAGTT against Mindy1 here?
A: 1.39 (inactive)

Q: Which z-score does the source give for GGAGAUGAAGAAGAUAUUGTT against Smoc2 here?
A: -0.764 (inactive)

Q: With GGAAUAAUCCCAGUUCUCUTT against Tmem101 as the sequence, how does the z-score read?
A: -1.04 (inactive)

Q: With GGCUGACACAAGAUGGCUGTT against Ebpl as the sequence, how does the z-score read?
A: 2.41 (active)

Q: With CGCAUAUAUGUGUGUCGCCTT against Tmem125 as the sequence, how does the z-score read?
A: 0.256 (inactive)

Q: For CCAAGAUCGAUCAUUUUGGTT against Gm527, which z-score is on record?
A: -0.794 (inactive)

Q: Which z-score does the source give for CCUACAUCAGGUCAGCAAGTT against Mrto4 here?
A: 1.26 (inactive)

Q: For CCUACCCUAACCAUUACACTT against Enpp5, which z-score is on record?
A: -0.267 (inactive)

Q: Which z-score does the source give for GGAAAUAUGUGUCCGCACUTT against Mfap2 here?
A: -0.0699 (inactive)

Q: For GGGUGUUGAUGUCAUUGUGTT against Dbn1, which z-score is on record?
A: 1.51 (inactive)

Q: Which z-score does the source give for GGAAUAGAAGCACUGUGUGTT against Brs3 here?
A: -1.35 (inactive)

Q: With CGACUCUUACCAACCUUUUTT against Lhx2 as the sequence, how does the z-score read?
A: 0.477 (inactive)

Q: With GCUUUUCAGUCUCAUAGUGTT against Huwe1 as the sequence, how does the z-score read?
A: 0.468 (inactive)
